Reference: ChEMBL document CHEMBL1201862, “PubChem BioAssay data set” (2004)
Among all 410,000 compounds or so, about 5,100 (1.2%) were called active. Inconclusive results (about 8%) are left out. The calls are words filed in the database; no cut-off is given here. Shown is part of a subset that was picked to be rich in actives.

Test: High Throughput Screening for Foot and Mouth Disease Virus Antivirals.
Assay type: functional
Conditions: read-out: Potency
For CN(C)CCNC(=O)C1CCN(Cc2cc3ccccc3n2Cc2ccccc2)CC1, the AC50 was 398 µM (active).
